A number with no mark means an inactive call. For some assays here: Entries with a potency or affinity are not part of this list. Calls of active or inactive are those of the source. Unless noted, the rule behind the calls is not given here.
Tests used:
[1] = antimalarial activity against Dd2 strain (AID 2302;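 active = growth inhibition above 50% at the single 2 µM test dose, taken to imply half-maximal potency below 2 µM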;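 note: 0% = DMSO untreated growth and 100% = chloroquine plus artemisinin killed control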); settings: P. falciparum Dd2 in RBCs, LDH growth readout, 72 h; at 2 µM; active compounds read high
[2] = human hepatoma cell viability loss – ATP luminescence, cytotoxicity control for P. falciparum antimalarial project, primary screen (AID 2303;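 active = inhibition above 50%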;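 note: 0% = DMSO wells and 100% = digitonin-killed cells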); settings: HepG2 viability, 24-48 h, at 10 µM, active compounds read high
[3] = molecular target: L-lactate dehydrogenase (Plasmodium falciparum (isolate CDC / Honduras)) (UniProt Q27743); experiment: PfLDH activity inhibition – cell lysate, 3D7 strain, counter-screen for P. falciparum growth inhibition project (AID 2304);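 note: 0% = vehicle and 100% = reference inhibitor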; settings: P. falciparum 3D7 crude extract, LDH APAD/NBT absorbance; at 2 µM; active compounds read high
[4] = inhibition of 3D7 malaria parasite growth – strain 3D7 (AID 2306);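 note: 0% = DMSO wells and 100% = chloroquine plus artemisinin control wells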; settings: P. falciparum 3D7 erythrocytic growth, LDH absorbance, 72 h; at 2 µM; active compounds read high
[5] = molecular target: Calcium-dependent protein kinase 1 (Plasmodium falciparum (isolate 3D7)) (UniProt P62344); experiment: PfCDPK1 kinase inhibitors, biochemical, TCAMS library (AID 1159585; cut-off not given, nearly all actives have IC50 up to about 0.98 µM;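 note: inhibitors leave more ATP so luminescence rises with inhibition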); settings: recombinant PfCDPK1, Kinase-Glo ATP depletion luminescence
[6] = molecular target: Plasmodium falciparum protein kinase 6 (PK6, PF3D7_1337100) (UniProt Q8IDW1); experiment: PfPK6 kinase inhibitors, biochemical, TCAMS library (AID 1159586); settings: recombinant PfPK6, Kinase-Glo ATP depletion luminescence
[7] = molecular target: Protein kinase 7 (PK7), Plasmodium falciparum 3D7 (PF3D7_0213400) (UniProt Q7YTF7); experiment: inhibition of Plasmodium PK7 catalytic activity – biochemical, TCAMS antimalarial set, Kinase-Glo luminescence (AID 1159587); settings: recombinant PfPK7, Kinase-Glo ATP depletion luminescence
[8] = molecular target: Calcium-dependent protein kinase 4 (Plasmodium falciparum (isolate 3D7)) (UniProt Q8IBS5); experiment: PfCDPK4 kinase inhibitors, biochemical, TCAMS library (AID 1159588; cut-off not given, nearly all actives have IC50 up to about 0.91 µM); settings: recombinant PfCDPK4, Kinase-Glo ATP depletion luminescence
Sequence of Calcium-dependent protein kinase 4 (Plasmodium falciparum (isolate 3D7)) (Q8IBS5 whole entry, looked up): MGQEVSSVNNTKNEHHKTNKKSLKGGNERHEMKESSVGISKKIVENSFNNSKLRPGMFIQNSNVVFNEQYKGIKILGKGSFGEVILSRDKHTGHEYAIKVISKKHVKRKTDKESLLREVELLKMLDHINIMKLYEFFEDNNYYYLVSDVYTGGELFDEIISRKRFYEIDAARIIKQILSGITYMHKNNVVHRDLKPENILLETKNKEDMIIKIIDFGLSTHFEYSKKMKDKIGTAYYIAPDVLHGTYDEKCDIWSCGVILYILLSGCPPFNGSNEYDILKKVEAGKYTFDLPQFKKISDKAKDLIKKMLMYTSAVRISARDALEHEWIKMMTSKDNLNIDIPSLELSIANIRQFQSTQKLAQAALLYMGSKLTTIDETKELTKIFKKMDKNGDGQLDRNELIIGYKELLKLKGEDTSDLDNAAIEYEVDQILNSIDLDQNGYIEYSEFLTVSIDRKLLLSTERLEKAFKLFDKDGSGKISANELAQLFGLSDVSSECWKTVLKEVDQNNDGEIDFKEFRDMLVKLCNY

Sequence of Plasmodium falciparum protein kinase 6 (PK6, PF3D7_1337100) (Q8IDW1 1-305): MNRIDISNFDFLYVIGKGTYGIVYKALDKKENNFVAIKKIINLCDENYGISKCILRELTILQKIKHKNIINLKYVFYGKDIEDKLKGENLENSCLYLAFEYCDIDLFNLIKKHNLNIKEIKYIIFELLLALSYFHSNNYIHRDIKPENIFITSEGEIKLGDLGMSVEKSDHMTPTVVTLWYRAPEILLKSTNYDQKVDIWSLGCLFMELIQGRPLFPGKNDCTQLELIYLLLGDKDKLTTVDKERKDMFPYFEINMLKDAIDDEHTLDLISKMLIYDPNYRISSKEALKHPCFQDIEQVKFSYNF
Sequence of Calcium-dependent protein kinase 1 (Plasmodium falciparum (isolate 3D7)) (P62344 whole entry, looked up): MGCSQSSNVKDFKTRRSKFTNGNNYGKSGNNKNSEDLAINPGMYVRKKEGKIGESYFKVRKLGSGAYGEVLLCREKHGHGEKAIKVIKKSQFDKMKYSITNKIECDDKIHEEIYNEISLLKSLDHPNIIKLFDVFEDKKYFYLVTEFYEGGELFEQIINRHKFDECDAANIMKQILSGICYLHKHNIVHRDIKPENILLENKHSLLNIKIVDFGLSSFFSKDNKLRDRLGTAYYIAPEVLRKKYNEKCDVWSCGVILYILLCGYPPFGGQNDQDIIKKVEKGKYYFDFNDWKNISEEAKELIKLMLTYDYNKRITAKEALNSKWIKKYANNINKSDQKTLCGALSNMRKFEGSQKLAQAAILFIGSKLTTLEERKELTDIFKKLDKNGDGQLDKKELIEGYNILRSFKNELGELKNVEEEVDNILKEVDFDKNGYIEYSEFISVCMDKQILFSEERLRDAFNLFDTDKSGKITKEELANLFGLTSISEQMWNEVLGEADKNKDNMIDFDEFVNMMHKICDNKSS
Sequence of L-lactate dehydrogenase (Plasmodium falciparum (isolate CDC / Honduras)) (Q27743 whole entry, looked up): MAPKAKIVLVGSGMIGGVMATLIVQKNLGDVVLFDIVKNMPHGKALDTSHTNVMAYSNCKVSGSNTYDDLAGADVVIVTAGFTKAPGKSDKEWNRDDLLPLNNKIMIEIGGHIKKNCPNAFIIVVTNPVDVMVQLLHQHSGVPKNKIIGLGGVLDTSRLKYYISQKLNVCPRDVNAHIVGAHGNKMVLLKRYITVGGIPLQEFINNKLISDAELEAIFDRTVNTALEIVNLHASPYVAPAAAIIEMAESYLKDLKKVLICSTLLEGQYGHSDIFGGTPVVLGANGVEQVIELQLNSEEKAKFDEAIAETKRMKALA
Sequence of Protein kinase 7 (PK7), Plasmodium falciparum 3D7 (PF3D7_0213400) (Q7YTF7 1-343): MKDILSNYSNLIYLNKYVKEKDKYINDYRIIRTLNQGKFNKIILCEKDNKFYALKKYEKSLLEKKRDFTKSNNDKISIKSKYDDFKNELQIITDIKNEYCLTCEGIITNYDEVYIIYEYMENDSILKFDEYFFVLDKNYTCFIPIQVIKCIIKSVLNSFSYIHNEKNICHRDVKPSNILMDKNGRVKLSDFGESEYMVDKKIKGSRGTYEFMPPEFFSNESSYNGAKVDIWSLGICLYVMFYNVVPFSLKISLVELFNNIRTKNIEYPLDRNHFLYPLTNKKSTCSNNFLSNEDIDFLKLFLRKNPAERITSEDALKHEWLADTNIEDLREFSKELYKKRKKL

Compound	growth inhibition [1]	inhibition [2]	inhibition [3] [%]	growth inhibition [4]	outcome [5]	outcome [6]	outcome [7]	outcome [8]
O=C(Nc1ccc(F)cc1)NC1CCN(CCCCCNC(=O)[C@@H]2C[C@H]2c2ccc(Cl)c(Cl)c2)CC1	20%	46%	-2	101% (active)	inactive	inactive	inactive	inactive
COc1cc2nccc(Nc3ccc(OCc4ccc(NC(C)=O)cc4)cc3)c2cc1OC	95% (active)	24%	3	101% (active)	inactive	inactive	inactive	inactive
Cc1cccc(Oc2cccc3[nH]nc(N)c23)c1	-3%	6%	-2	85% (active)	inactive	inactive	inactive	inactive
COc1ccc(NC(=O)[C@H](Cc2ccccc2)Nc2cc(C)nc(NCCc3ccc(F)cc3)n2)cc1	82% (active)	17%	-3	101% (active)	inactive	inactive	inactive	inactive
CC(C)CC(NC(=O)c1cccc(OCCN2CCOCC2)c1)C(=O)NC(/C=N/NC(=O)c1ccccc1)CCc1ccccc1 (stereo not given)	88% (active)	-5%	-9	96% (active)	inactive	inactive	inactive	inactive
CCCCNc1cc(C)nc(NCc2ccccc2)n1	37%	23%	3	97% (active)	inactive	inactive	inactive	inactive
CCCNS(=O)(=O)c1ccc(NC(=O)C(C)Oc2ccc([N+](=O)[O-])cc2)cc1 (stereo not given)	37%	3%	3	100% (active)	inactive	inactive	inactive	inactive
Cc1cccn2c(=O)c3cc(C(=O)NC(C)c4ccccc4)c(=N)n(CCc4ccccc4)c3nc12 (stereo not given)	82% (active)	5%	-3	101% (active)	inactive	inactive	inactive	inactive
Cc1cccc2[nH]c(-c3ccc(-c4ccc(CN5CCN(CCO)CC5)cc4)s3)nc12	47%	34%	0	92% (active)	inactive	inactive	inactive	inactive
N#Cc1cccc(NC(=O)Nc2cccc(OC3CCN(Cc4ccccc4)CC3)c2)c1	48%	5%	1	100% (active)	inactive	inactive	inactive	inactive
CCc1nc(N)nc(N)c1-c1ccc(F)c(F)c1	-1%	58% (active)	-3	98% (active)	inactive	inactive	inactive	inactive
O=C(Nc1cc(Cl)ccc1Cl)N[C@H]1CCN(CCCCCNC(=O)[C@@H]2C[C@H]2c2ccc(Cl)c(Cl)c2)C1	1%	49%	0	97% (active)	inactive	inactive	inactive	inactive
O=C(Nc1ccc(Cl)cc1)OCCn1nnnc1C(c1ccc(Cl)cc1)N1CCOCC1 (stereo not given)	79% (active)	1%	4	90% (active)	inactive	inactive	inactive	inactive
NC(N)=NN=CC(=O)Nc1cc([N+](=O)[O-])cc([N+](=O)[O-])c1	-2%	-5%	-4	100% (active)	inactive	inactive	inactive	inactive
O=C(Nc1cccnc1)c1cc(-c2cccnc2)nc2ccc(Br)cc12	60% (active)	9%	1	99% (active)	inactive	inactive	inactive	inactive
O=C(N[C@@H](CC1CCCCC1)C(=O)NCc1cccc(C(F)(F)F)c1)c1ccc(O)c(-c2ccc(Cl)c(Cl)c2)c1	100% (active)	-5%	5	98% (active)	inactive	inactive	inactive	inactive
COc1ccc(-c2cnc(NCc3ccccc3)nc2)cc1CNC1CCN(C)CC1	64% (active)	19%	1	96% (active)	inactive	inactive	inactive	inactive
COc1cc(Nc2ccnc3cc(-c4ccccn4)ccc23)cc(OC)c1OC	0%	-9%	-1	91% (active)	inactive	inactive	inactive	inactive
O=C(/C=C/c1ccc(Cl)c(Cl)c1)NCCCCCN1CCC(NS(=O)(=O)c2cc(Cl)cc(Cl)c2)CC1	5%	7%	3	83% (active)	inactive	inactive	inactive	inactive
Cc1ccccc1Nc1nc(NCCCO)c2ccccc2n1	50% (active)	-1%	-5	83% (active)	inactive	inactive	inactive	inactive

Compound	growth inhibition [1]	inhibition [2]	inhibition [3] [%]	growth inhibition [4]	outcome [5]	outcome [6]	outcome [7]	outcome [8]
CC(C)C(=O)NC(c1ccc(N(C)C)cc1)c1cc(Cl)c2cccnc2c1O (stereo not given)	64% (active)	61% (active)	2	87% (active)	inactive	inactive	inactive	inactive
O=c1cc(NCCCNCc2ccc(C(F)(F)F)s2)[nH]c2ccccc12	68% (active)	-11%	2	99% (active)	inactive	inactive	inactive	inactive
COc1ccc(CSC2CCCCC23NC(=S)NC3=S)cc1 (stereo not given)	-3%	-5%	-1	97% (active)	inactive	inactive	inactive	inactive
COc1ccc2nccc([C@@H](O)CN3CC[C@H](NCc4nc5c(cc4Cl)OCC(=O)N5)[C@H](F)C3)c2c1	29%	4%	4	84% (active)	inactive	inactive	inactive	inactive
OC(CNCc1ccccc1OCc1ccccc1)c1cccc(I)c1 (stereo not given)	100% (active)	2%	-1	100% (active)	inactive	inactive	inactive	inactive
CCc1ccc(S(=O)(=O)Nc2ccc(CCN3CCC(N4CCCCC4)CC3)cc2)cc1	13%	35%	-2	100% (active)	inactive	inactive	inactive	inactive
CCOC(=O)NCC(=O)Nc1cccc(-c2cccc(-c3nc4c(C)cccc4[nH]3)c2)c1	35%	14%	1	88% (active)	inactive	inactive	inactive	inactive
CCCCCn1c(Sc2ccc(C#N)c([N+](=O)[O-])c2)nnc1-c1ccccc1	15%	22%	-2	93% (active)	inactive	inactive	inactive	inactive
COc1ccccc1CN1CCC(NC(=O)c2ccc(-c3cccc(C(F)(F)F)c3)s2)CC1	12%	83% (active)	-2	85% (active)	inactive	inactive	inactive	inactive
CCOc1cc(C(=O)NCc2cc(Cl)cc(Cl)c2)ccc1-c1nc2ccc(Cl)cc2[nH]1	5%	1%	-3	101% (active)	inactive	inactive	inactive	inactive
Cc1cc2c(cc1C(F)(F)F)N(C(=O)Nc1cnc(OCCN(C)C)c(C(F)(F)F)c1)CC2	25%	28%	-2	88% (active)	inactive	inactive	inactive	inactive
O=C(NC1CCN(Cc2ccccc2)CC1)c1cc(-c2ccncc2)c(-c2ccc(Cl)c(O)c2)o1	86% (active)	9%	1	100% (active)	inactive	inactive	inactive	inactive
Cc1ccc(C(=O)Cn2nc(-c3ccc(C)c(S(=O)(=O)N4CCCCC4)c3)ccc2=O)cc1	76% (active)	6%	-5	99% (active)	inactive	inactive	inactive	inactive
CCC(O)(C#Cc1c(C)nc(N)nc1N)CC	-5%	63% (active)	2	97% (active)	inactive	inactive	inactive	inactive
O=C(CCc1cnc[nH]1)Nc1ccc(-c2cccc(-c3nc4ccccc4[nH]3)c2)cc1	42%	12%	4	101% (active)	inactive	inactive	inactive	inactive
Nc1c2c(nc3ccc(Oc4ccc(Cl)cc4)cc13)CCCC2	65% (active)	42%	-8	100% (active)	inactive	inactive	inactive	inactive
CCN(CC)Cc1cccc(-c2cc3c(-c4ccc(C(=O)O)c(C(C)C)c4)ccnc3[nH]2)c1OC	99% (active)	57% (active)	-2	99% (active)	inactive	inactive	inactive	inactive
CN(Cc1ccccc1)C1CCCN(c2cc(NC(=O)c3cccs3)ccn2)C1 (stereo not given)	90% (active)	2%	-1	88% (active)	inactive	inactive	inactive	inactive
CCn1c(Sc2ccc(C#N)c([N+](=O)[O-])c2)nnc1-c1cc(OC)cc(OC)c1	82% (active)	7%	-2	93% (active)	inactive	inactive	inactive	inactive
Cc1nc2ccc3ccc(CNc4ccc(C(=O)N[C@@H](CCC(=O)O)C(=O)O)cc4)cc3c2c(=O)[nH]1	95% (active)	32%	0	89% (active)	inactive	inactive	inactive	inactive

From PubChem BioAssay
